From PubChem BioAssay (EPA / NIEHS)
Records with an inconclusive call do not appear. Calls of active or inactive are those of the source. Rule for the calls: active = hit-call score of the fitted dose curve at least 0.9, where 1 is the maximum; inconclusive = response in the unintended direction; inactive = score below 0.9.

The compounds below were run on HMG-CoA synthase (HMGCS2), HMGCS2 (gene 3158) (assay: CLD_HMGCS2_48hr: CellzDirect (CLD) Gene Expression Assay for HMG-CoA synthase (HMGCS2) at 48 hours (AID 2283711)).
Procedure: CLD_48hr is a cell-based, multiplexed-readout assay that uses hepatocyte, a human liver primary cell, with measurements taken at 48 hours after chemical dosing in a 96-well plate.CLD_HMGCS2_48hr is one of 16 assay component(s) measured or calculated from the CLD_48hr assay. It is designed to make measurements of mRNA induction, a form of inducible reporter, as detected with chemiluminescence signals by Quantitative Nuclease Protection Assay (qNPA) technology.Data from the assay component CLD_HMGCS2_48hr was analyzed at the endpoint, CLD_HMGCS2_48hr, in the positive analysis fitting direction relative to DMSO as the negative control and baseline of activity. Using a type of inducible reporter, gain-of-signal activity can be used to understand changes in the reporter gene as they relate to the gene HMGCS2. Furthermore, this assay endpoint can be referred to as a primary readout. To generalize the intended target to other relatable targets, this assay endpoint is annotated to the lyase intended target family, where subfamily is HMG-CoA synthase.
Human hepatocyte cultures were treated daily for two consecutive days with fresh dosing solutions containing appropriate concentrations of the 320 ToxCast chemicals (chemical identities were blinded to CellzDirect and other ToxCast collaborators), vehicle control (0.2% DMSO), and positive control inducers as summarized in Table 1. Due to the large number of treatment groups and chemicals examined, the ToxCast chemicals were divided into two groups (spanning two independent cultures of hepatocytes from separate donor preparations (Hu778: ToxCast plates 1 and 2; Hu776: ToxCast plates 3 and 4). Each preparation of human hepatocyte cultures was treated with respective vehicle control, medium only control, set of six positive controls/reference chemicals for the five hepatic receptor pathways, and a subset of eight of the ToxCast chemicals (indoxacarb, pyrithiobac-sodium, norflurazon, cyhalofop-butyl, methomyl, thiram, acetochlor, and propiconazole). These replicate data, coupled with internal replicates designed within the blinded ToxCast chemical library, provided additional data to evaluate interindividual differences between hepatocyte preparations and their potential impact on chemical profiles.Cell morphology and integrity were evaluated using phase-contrast microscopy as an indicator of hepatocyte cell health (Tyson & Green, 1987). Cultures for each treatment group (i.e., media, vehicle [0.2% DMSO], positive control inducers [multiple concentrations], and the ToxCast chemicals [multiple concentrations]) were observed and cell morphology was assessed relative to vehicle control cultures at each harvest time point (0, 6, 24, or 48 h). […] Images were evaluated at the conclusion of the study to assess changes in cell integrity and account for the effects of chemical exposure on uncharacteristic changes in concentration-dependent gene expression profiles. The results from these determinations of apparent cytotoxicity were annotated (yes/no) alongside the corresponding qNPA data for reference.At the conclusion of each treatment period, hepatocyte cultures (96-well) were washed with 1 volume of HBSS, lysed by addition of 25 ul ArrayPlate lysis buffer (HTG, Tucson, AZ), and 70 ul/well of Denaturation Oil, denatured by incubation at 95C for 10 min, and frozen at approximately -70C until analysis by nuclease protection assay (qNPA) (Roberts et al., 2007). For qNPA analysis, cell lysates were thawed at 50C for approximately 30 min, qNPA probes were added, and samples were incubated at 95C for 10 min to begin the detection process by denaturing the target RNA, dissociating the duplexes and secondary structure hybridization. At the conclusion of the hybridization period, S1 nuclease reagent was added to each sample to digest all nonprotected nucleotides at 50C for 60-90 min. […]

SMILES | outcome | AC50
CC(=NC#N)N(C)Cc1ccc(Cl)nc1 | inactive | 
CCOP(=S)(OCC)Oc1ccc2c(C)c(Cl)c(=O)oc2c1 |  | 12.5 nM (active)
CCOP(=S)(OCC)Oc1ccc([N+](=O)[O-])cc1 | inactive | 
CN1COCN(Cc2cnc(Cl)s2)C1=N[N+](=O)[O-] | inactive | 
O=C(O)c1cc(Oc2ccc(C(F)(F)F)cc2Cl)ccc1[N+](=O)[O-] |  | 26 nM (active)
C#CC(C)(C)NC(=O)c1cc(Cl)cc(Cl)c1 |  | 9.4 nM (active)
COP(=O)(NC(C)=O)SC (stereo not given) | inactive | 
CN(C)C(=O)Nc1cccc(C(F)(F)F)c1 | inactive | 
CCCCN(CC)c1c([N+](=O)[O-])cc(C(F)(F)F)cc1[N+](=O)[O-] | inactive | 
CC(C1CC1)C(O)(Cn1cncn1)c1ccc(Cl)cc1 (stereo not given) | inactive | 
CC[C@H](C)[C@H]1O[C@]2(C=C[C@@H]1C)C[C@@H]1C[C@@H](C/C=C(\C)[C@@H](O[C@H]3C[C@H](OC)[C@@H](O[C@H]4C[C@H](OC)[C@@H](NC)[C@H](C)O4)[C@H](C)O3)[C@@H](C)/C=C/C=C3\CO[C@@H]4[C@H](O)C(C)=C[C@@H](C(=O)O1)[C@]34O)O2 | inactive | 
CC(C)N(C(=O)SCC(Cl)=C(Cl)Cl)C(C)C | inactive | 
C=C(C)[C@H]1Cc2c(ccc3c2O[C@@H]2COc4cc(OC)c(OC)cc4[C@@H]2C3=O)O1 | inactive | 
CCCCSP(=O)(SCCCC)SCCCC | inactive | 
COP(=O)(OC)SCn1c(=O)oc2cc(Cl)cnc21 | inactive | 
CCCOc1nn(C(=O)NS(=O)(=O)c2ccccc2C(=O)OC)c(=O)n1C | inactive | 
CC(COc1ccc(Oc2ccccc2)cc1)Oc1ccccn1 (stereo not given) | inactive | 
CCc1cnc(C2=NC(C)(C(C)C)C(=O)N2)c(C(=O)O)c1 (stereo not given) | inactive | 
COc1cc(OC)nc(Sc2cccc(Cl)c2C(=O)O)n1 | inactive | 
CC1=NNC(=O)N(/N=C/c2cccnc2)C1 | inactive | 
CCCCOC(=O)[C@@H](C)Oc1ccc(Oc2ccc(C#N)cc2F)cc1 | inactive | 
CCCSP(=O)(OCC)Oc1ccc(Br)cc1Cl (stereo not given) | inactive | 
CN(C)[C@@H]1C(=O)C(C(N)=O)=C(O)[C@@]2(O)C(=O)C3=C(O)c4c(O)cccc4[C@@](C)(O)[C@H]3[C@H](O)[C@@H]12 |  | 164 nM (active)
Cc1ccn2nc(S(=O)(=O)Nc3c(F)cccc3F)nc2n1 | inactive | 
CCNc1nc(Cl)nc(NC(C)(C)C#N)n1 | inactive | 
CNC(=O)ON=C(SC)C(=O)N(C)C | inactive | 
CCCSP(=O)(OCC)SCCC | inactive | 
N#CSCSC#N | inactive | 
C[N+]1(C)CCCCC1 | inactive | 
COP(=O)(OC)C(O)C(Cl)(Cl)Cl (stereo not given) | inactive | 
